Bioassay records as filed in PubChem BioAssay.
Only some compounds are listed: those with a hit (about 7.9% of all), similar ones and a draw of the others.
KB-V1 cytotox = qHTS assay for MDR1-selective chemotherapeutics: Primary screen using the drug-selected MDR subline cells KB-V1 | KB-V1 MDR cells viability, CellTiter-Glo, 72 h | Potency, µM (titrated, usually from 46.1 µM), usual class: cytotoxic | 400,000 compounds, 3.4% hits | AID 1347076, 2019; also: % is scaled to controls: 0 for no effect and ±100 for the full control effect; nearly all actives have a fitted effect of over 60% in size
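Following 72 h at 37 degrees C with compound, KB-V1 cell viability was read by CellTiter-Glo luminescence, medium being phenol-red-free DMEM plus 10% FBS; concentration-response parameters came from normalized, curve-fitted qHTS data.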
HT1080 IDH1KD tx = qHTS for induction of synthetic lethality in tumor cells producing 2HG: qHTS for the HT-1080-IDH1KD cell line; HT-1080 IDH1 knockdown viability, ATP luminescence, 48 h; Potency, µM (doses to about 46.1 µM), inactives show at the top dose activity, negative = toxicity, most hits filed as cytotoxic; 360,000 compounds, 2% hits;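 also: 0% = DMSO wells and -100% = cell-free medium wells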
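Knockdown cells (IDH1KD HT-1080) received compounds 2 h after plating at 750 cells/well and were kept 48 h at 37 °C in 5% FBS RPMI. A CellTiter-Glo luminescence read gave % activity for curve fitting.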
MCF10A rerep = A quantitative high throughput screen for small molecules that induce DNA re-replication in MCF 10a normal breast cells. MCF 10A DNA re-replication, Hoechst nuclear intensity, 48 h. Potency, µM (doses to about 46.1 µM), inactives show at the top dose activity, positive = re-replication, actives largely listed as activators. AID 624296, 2012. 350,000 compounds, 2.9% hits; also: % of control where 0% means no effect; nearly all actives have a fitted effect of over 50% in size
KB-3-1 cytotox = qHTS assay for MDR1-selective chemotherapeutics: Primary screen using the parental adenocarcinoma cell KB-3-1; 400,000 compounds, 1.4% hits; Potency, µM (titrated, usually from 46.1 µM), usual class: cytotoxic; KB-3-1 viability, CellTiter-Glo ATP luminescence, 72 h; also: % is scaled to controls: 0 for no effect and ±100 for the full control effect; nearly all actives have a fitted effect of over 60% in size
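Luminescent ATP read-out (CellTiter-Glo) measures survival of drug-naive KB-3-1 cells after 72 h compound exposure at 37 °C. Titration series was screened from lowest to highest concentration, with DMSO vehicle plates as background controls.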
HT1080NT lethal = qHTS for induction of synthetic lethality in tumor cells producing 2HG: qHTS for the HT-1080-NT fibrosarcoma cell line | HT-1080-NT fibrosarcoma viability, CellTiter-Glo ATP luminescence, 48 h | Potency, µM (highest dose often 46.1 µM), without a hit: at the highest dose activity, negative = less viability, hits mostly cytotoxic | 360,000 compounds, 1.6% hits;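 also: NT is the 2HG producing partner of a matched IDH1 knockdown line; 0% = DMSO-treated cells and -100% = media-only wells without cells; nearly all actives have a fitted effect of over 55% in size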
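A 48-hour cytotoxicity screen used HT-1080-NT cells plated 2 hours before compound delivery. ATP-based CellTiter-Glo luminescence measured viability, normalized to DMSO and no-cell controls.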
SW480 rereplic = A quantitative high throughput screen for small molecules that induce DNA re-replication in SW480 colon adenocarcinoma cells; SW480 DNA re-replication, Hoechst DNA content imaging, 48 h; Potency, µM (highest dose often 46.1 µM), inactives show at the top dose re-replication activation, most hits filed as activators; 340,000 compounds, 1.8% hits; AID 624297, 2012; also: % of control where 0% means no effect; nearly all actives have a fitted effect of over 55% in size
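Compounds, transferred as 23 nL by pin tool, were incubated with cells for 48 hr; DNA content per nucleus was then quantified by Hoechst staining and fluorescence plate imaging.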
Numbers without * were called inactive; i = inactive; ? = inconclusive; / = no result shown. Calls follow the shape of the dose curve; as a rule, active = well fitted curve in the direction sought with a large enough effect; inconclusive = small, poorly fitted or top-dose-only effect, or another doubt; inactive = no such curve, though single readings can be large; an effect the other way counts as inactive or inconclusive. Potency is read from the fitted curve at half-maximal effect.

SMILES | KB-V1 cytotox | HT1080 IDH1KD tx | MCF10A rerep | KB-3-1 cytotox | HT1080NT lethal | SW480 rereplic
CCCCCOc1ccc(C(=O)CCN2CCOCC2)cc1 | i | ? | ? | i | ? | 3%
CCOc1ccc(CCNC(=O)Cn2c(=O)oc3ccccc32)cc1OCC | 18µM* | -7% | -4% | i | 22% | -3%
COc1ccc(-n2nnnc2SCC(=O)Nc2ccc3c(c2)OCCO3)cc1OC | 9.2µM* | -4% | 15% | ? | -27% | 5%
Cc1cccc(N2C(=O)CCSC23C(=O)N(Cc2ccc(F)cc2)c2ccccc23)c1 (stereo unspecified) | i | / | / | i | / | /
CC1(C(=O)NS(=O)(=O)c2cccc(Cl)c2)CCN1C(=O)C1(c2ccc(Cl)cc2)CCC1 (stereo unspecified) | i | 3% | / | i | -17% | /
COc1ccccc1CCN1CCCC(CN(C)C(=O)CCC(=O)N(C)C)C1 (stereo unspecified) | ? | -1% | -2% | i | 14% | -5%
O=c1[nH]c(/C=C\c2ccc(O)c(Cl)c2)nc(O)c1[N+](=O)[O-] | i | 12% | -8% | i | 9% | 3%
CCOC(=O)C1=C(c2ccccc2)NC(SC)=C(C#N)C1c1cccnc1 (stereo unspecified) | i | -1% | 21% | i | -2% | ?
CC1CCN(C(=S)NCCc2ccccc2)CC1 | 23µM* | ? | -3% | i | ? | 4%
O=c1c2ccccc2nc(/C=C/c2cccnc2)n1CCc1ccccc1 | ? | ? | 29µM* | i | ? | -21%
Cc1nc2ccccn2c1C(=O)/C=C/c1cccc([N+](=O)[O-])c1 | ? | 0% | ? | 2.6µM* | -1% | 4.1µM*
CCOC(=O)C1=CN(Cc2ccc(OC)cc2)C=C(C(=O)OCC)C1c1cccs1 | ? | 1% | 18µM* | i | -4% | ?
Cc1ccc(-c2nnc(SCC(=O)N/N=C/c3ccccc3C(=O)O)n2-c2ccc(C)cc2)cc1 | i | -2% | 13% | i | 2% | 14%
COc1ccc(-c2csc(NC(=O)c3cc(C)on3)c2C#N)cc1OC | 16µM* | ? | ? | i | ? | 3%
COc1ccc(-c2cn[nH]c2-c2ccc(OCc3ccc([N+](=O)[O-])cc3)cc2O)cc1OC | 4.1µM* | -24% | -1% | ? | -22% | 4%
COc1ccc(CNC(=O)CC(c2ccc(OC)c(OC)c2)N2Cc3ccccc3C2=O)cc1 (stereo unspecified) | i | / | / | i | / | /
Cc1c(O)ccc2cc(S(=O)(=O)c3ccccc3)c(=O)oc12 | i | -6% | 4.1µM* | i | ? | 1.8µM*
COc1ccc(N2CCN(C(=O)Cc3ccc(Br)cc3)CC2)cc1 | 21µM* | -1% | 8% | i | -8% | -8%
Cc1ccc(OCC(=O)NC(=S)Nc2cccc(NC(=O)c3ccc(Cl)cc3Cl)c2)cc1 | ? | -16% | 22% | i | -7% | -7%
CCC(C)N(C(=O)CSc1nc(-c2cccs2)nc2ccccc12)C1CCS(=O)(=O)C1 (stereo unspecified) | 1.5µM* | ? | ? | i | -23% | ?
COc1ccc(-c2noc(C3CCCN(S(=O)(=O)c4cccc(Cl)c4)C3)n2)cc1OC (stereo unspecified) | 5.2µM* | -5% | ? | ? | 6% | 2%
CCCSc1nnc(NC(=O)Nc2ccccc2)s1 | 21µM* | 0% | ? | ? | -9% | ?
C[C@@]12C(=O)N(CCO)CC(=O)N1[C@H](/C=C/c1ccccc1)[C@@H]1C(=O)N(c3ccccc3)C(=O)[C@@H]12 | i | -3% | 17% | i | 4% | -1%
CNC(=O)c1cnn2c(C)cc(C)nc12 | i | / | / | i | / | /
COC(=O)Nc1ccc(C)cc1NC(=O)OC | i | 0% | 0% | i | -1% | 1%
SMILES | KB-V1 cytotox | HT1080 IDH1KD tx | MCF10A rerep | KB-3-1 cytotox | HT1080NT lethal | SW480 rereplic
O=C(NN=C1CCCCCC1)c1cc(-c2ccccc2)nc2ccccc12 | i | ? | 16µM* | ? | -26% | 5%
Cc1ccc(NC(=O)CCCCCN2C(=O)[C@@H]3Cc4ccccc4CN3C2=O)c(Cl)c1 | i | -11% | -2% | i | -7% | -3%
Cc1cccc(C(=O)Nc2ccc(C(=O)/C=C/c3cccnc3)cc2)c1 | ? | 18µM* | ? | i | ? | 21µM*
COc1ccc(-c2sc3cc(OC)c(OC)cc3c2C#CCO)cc1 | i | ? | 7% | i | -28% | 3.3µM*
COc1cc(-c2nnc3n2N=C(c2ccccc2)CS3)cc(OC)c1OC | i | 1.2µM* | ? | ? | 2.1µM* | ?
CCOC(=O)c1c(C)oc2c1c(C(c1cccnc1)N1CCCCC1)c(O)c1ccccc12 (stereo unspecified) | i | -4% | ? | i | 6% | -5%
CCC(C)Sc1ccc([C@H]2N[C@@](CC(C)C)(C(=O)OC)[C@H]3C(=O)N(C)C(=O)[C@@H]23)cc1 (stereo partly specified) | ? | -13% | ? | ? | -7% | 3%
Cc1ccc(C(=O)N(C)CC(=O)Nc2ccc(Cl)c(C(F)(F)F)c2)cc1S(=O)(=O)N1CCCCC1 | ? | ? | 21µM* | ? | ? | ?
CC(C)[C@H](NC(=O)c1ccccc1)C(=O)NC1=NCCS1 | / | -8% | -10% | / | 0% | -3%
CCOC(=O)C1=C(COC(=O)COc2ccc(C#N)cc2)NC(=O)NC1C (stereo unspecified) | i | -10% | -1% | i | 3% | -12%
O=C(Nc1cccc([N+](=O)[O-])c1)Nc1ccc2c(c1)CCC2 | 23µM* | ? | 16% | ? | -21% | 28%
O=C(NCc1ccc(F)cc1)c1ccc2c(c1)S(=O)(=O)c1ccccc1C2=O | i | 0% | ? | i | -1% | -14%
CC(C(=O)c1ccccc1)[n+]1cccc(C(N)=O)c1 (stereo unspecified) | i | 15% | ? | i | 12% | -5%
O=C1O[C@@H](c2ccccc2)C[C@@H](O)C(=O)CCCc2ccccc21 | i | 2% | / | i | -9% | /
COC(=O)C1=C(C)N(Cc2ccccc2)C(=NCc2cccc(Cl)c2)N[C@H]1c1cccc(F)c1 | 21µM* | ? | ? | ? | ? | ?
CN(C)c1ccc(C=NNC(=S)Nc2ccc(F)cc2)cc1 | i | -28% | 21µM* | i | -5% | ?
O=[N+]([O-])c1cc(Cl)cc2c1nc(NCCO)c1ccccc12 | ? | ? | 18% | 18µM* | ? | ?
